According to PubChem BioAssay AID1159580 (chemical genetic matrix, 2015):
Screen size: about 5,500 compounds; about 2,000 (36%) were called active. Another 18% or so got no clear call; they are omitted. Rule as the data show it: active = normalized growth mostly below about 0.91 (no sharp cut-off); inconclusive = no clear call, values can overlap the other calls; inactive = mostly above about 0.92. The list shows a part of the results.

Assay: chemical genetic growth profiling, strain panel (AID 1159580);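 also: tested at 20 µM; growth read once vehicle control cultures reached saturation at 30 °C; 1 = growth at the plate median or of vehicle wells; lower values mean less growth of the strain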
Details: growth OD

Measured: normalized growth

Nc1nc(=S)c2[nH]cnc2[nH]1
inactive: S. cerevisiae deletion strains, locus YJR075W, strain HOC1, hits give low values 1.03 | S. cerevisiae deletion strains, locus YKL009W, strain mrt4, hits give low values 1 | S. cerevisiae deletion strains, locus YKL068W, hits give low values 1 | S. cerevisiae deletion strains, locus YKL085W, strain MDH1 (second series), hits give low values 1.02 | S. cerevisiae deletion strains, locus YKL085W, strain MDH1, hits give low values 1.02 | S. cerevisiae deletion strains, locus YKL160W, strain elf1, hits give low values 0.943 | S. cerevisiae deletion strains, locus YKL190W, strain CNB1, hits give low values 1 | S. cerevisiae deletion strains, locus YKR001C, strain vps1, hits give low values 1.01 | S. cerevisiae deletion strains, locus YKR026C, strain gcn3, hits give low values 0.976 | S. cerevisiae deletion strains, locus YKR091W, strain srl3, hits give low values 0.975 | S. cerevisiae deletion strains, locus YLL001W, strain dnm1, hits give low values 1 | S. cerevisiae deletion strains, locus YLL026W, hits give low values 0.983 | S. cerevisiae deletion strains, locus YLL041C, strain sdh2, hits give low values 0.984 | S. cerevisiae deletion strains, locus YLR027C, strain aat2, hits give low values 0.992 | S. cerevisiae deletion strains, locus YLR039C, strain RIC1, hits give low values 1.08 | S. cerevisiae deletion strains, locus YLR058C, strain SHM2, hits give low values 1.01 | S. cerevisiae deletion strains, locus YLR102C, strain apc9, hits give low values 0.999 | S. cerevisiae deletion strains, locus YLR113W, strain HOG1, hits give low values 0.984 | S. cerevisiae deletion strains, locus YLR221C, strain rsa3, hits give low values 1.03 | S. cerevisiae deletion strains, locus YLR258W, strain gsy2, hits give low values 0.961 | S. cerevisiae deletion strains, locus YLR262C, strain YPT6 (second series), hits give low values 1 | S. cerevisiae deletion strains, locus YLR262C, strain YPT6, hits give low values 1.07 | S. cerevisiae deletion strains, locus YLR268W, strain sec22, hits give low values 1.01 | S. cerevisiae deletion strains, locus YLR320W, strain mms22, hits give low values 0.992 | S. cerevisiae deletion strains, locus YLR330W, strain CHS5, hits give low values 1.01 | S. cerevisiae deletion strains, locus YLR342W, strain FKS1 (second series), hits give low values 1 | S. cerevisiae deletion strains, locus YLR342W, strain FKS1, hits give low values 0.957 | S. cerevisiae deletion strains, locus YLR357W, strain rsc2, hits give low values 0.937 | S. cerevisiae deletion strains, locus YLR370C, strain arc18, hits give low values 0.974 | S. cerevisiae deletion strains, locus YLR371W, strain rom2, hits give low values 1 | S. cerevisiae deletion strains, locus YLR384C, strain iki3, hits give low values 0.97 | S. cerevisiae deletion strains, locus YLR418C, strain cdc73, hits give low values 1 | S. cerevisiae deletion strains, locus YML016C, strain PPZ1, hits give low values 1.01 | S. cerevisiae deletion strains, locus YML032C, strain rad52, hits give low values 0.996 | S. cerevisiae deletion strains, locus YML120C, strain ndi1, hits give low values 0.983 | S. cerevisiae deletion strains, locus YML124C, strain tub3, hits give low values 0.998 | S. cerevisiae deletion strains, locus YMR058W, strain fet3, hits give low values 1 | S. cerevisiae deletion strains, locus YMR078C, strain ctf18, hits give low values 0.997 | S. cerevisiae deletion strains, locus YMR125W, strain sto1, hits give low values 0.952 | S. cerevisiae deletion strains, locus YMR129W, hits give low values 0.971 | S. cerevisiae deletion strains, locus YMR205C, strain PFK2, hits give low values 0.995 | S. cerevisiae deletion strains, locus YMR223W, strain ubp8, hits give low values 0.985 | S. cerevisiae deletion strains, locus YMR231W, strain pep5, hits give low values 0.987 | S. cerevisiae deletion strains, locus YMR263W, strain SAP30, hits give low values 1 | S. cerevisiae deletion strains, locus YMR307W, strain GAS1, hits give low values 1.02 | S. cerevisiae deletion strains, locus YNL067W, strain RPL9B, hits give low values 1.02 | S. cerevisiae deletion strains, locus YNL071W, strain lat1, hits give low values 0.981 | S. cerevisiae deletion strains, locus YNL128W, strain TEP1, hits give low values 1.03 | S. cerevisiae deletion strains, locus YNL153C, strain GIM3, hits give low values 0.992 | S. cerevisiae deletion strains, locus YNL183C, strain NPR1, hits give low values 0.956 | S. cerevisiae deletion strains, locus YNL209W, strain ssb2, hits give low values 0.98 | S. cerevisiae deletion strains, locus YNL233W, strain BNI4, hits give low values 1.01 | S. cerevisiae deletion strains, locus YNL248C, strain rpa49, hits give low values 0.92 | S. cerevisiae deletion strains, locus YNL250W, strain rad50, hits give low values 0.992 | S. cerevisiae deletion strains, locus YNL271C, strain bni1, hits give low values 1 | S. cerevisiae deletion strains, locus YNL298W, strain CLA4, hits give low values 1.01 | S. cerevisiae deletion strains, locus YNL307C, strain MCK1, hits give low values 1 | S. cerevisiae deletion strains, locus YNL322C, strain KRE1 (second series), hits give low values 0.963 | S. cerevisiae deletion strains, locus YNL322C, strain KRE1, hits give low values 1.02 | S. cerevisiae deletion strains, locus YNR049C, strain mso1, hits give low values 0.979 | S. cerevisiae deletion strains, locus YNR052C, strain pop2, hits give low values 0.999 | S. cerevisiae deletion strains, locus YOL006C, strain TOP1, hits give low values 1.06 | S. cerevisiae deletion strains, locus YOL012C, strain htz1 1.07 | S. cerevisiae deletion strains, locus YOL147C, strain pex11, hits give low values 0.995 | S. cerevisiae deletion strains, locus YOR001W, strain rrp6, hits give low values 1.01 | S. cerevisiae deletion strains, locus YOR061W, strain CKA2, hits give low values 1.01 | S. cerevisiae deletion strains, locus YOR069W, strain VPS5, hits give low values 1.01 | S. cerevisiae deletion strains, locus YOR070C, strain gyp1, hits give low values 0.973 | S. cerevisiae deletion strains, locus YOR080W, strain dia2, hits give low values 0.996 | S. cerevisiae deletion strains, locus YOR083W, strain WHI5, hits give low values 0.914 | S. cerevisiae deletion strains, locus YOR106W, strain vam3, hits give low values 0.96 | S. cerevisiae deletion strains, locus YOR136W, strain idh2, hits give low values 0.999 | S. cerevisiae deletion strains, locus YOR144C, strain elg1, hits give low values 0.999 | S. cerevisiae deletion strains, locus YOR184W, strain ser1, hits give low values 1.01 | S. cerevisiae deletion strains, locus YOR231W, strain MKK1, hits give low values 1.02 | S. cerevisiae deletion strains, locus YOR265W, strain rbl2, hits give low values 0.991 | S. cerevisiae deletion strains, locus YOR270C, strain vph1, hits give low values 1.03 | S. cerevisiae deletion strains, locus YOR290C, strain snf2, hits give low values 0.942 | S. cerevisiae deletion strains, locus YOR316C, strain cot1, hits give low values 0.997 | S. cerevisiae deletion strains, locus YPL051W, strain arl3, hits give low values 0.964 | S. cerevisiae deletion strains, locus YPL055C, strain LGE1, hits give low values 1.02 | S. cerevisiae deletion strains, locus YPL078C, strain atp4, hits give low values 0.95 | S. cerevisiae deletion strains, locus YPL106C, strain sse1, hits give low values 0.977 | S. cerevisiae deletion strains, locus YPL240C, strain hsp82, hits give low values 1.02 | S. cerevisiae deletion strains, locus YPL241C, strain CIN2, hits give low values 1.01 | S. cerevisiae deletion strains, locus YPL256C, strain CLN2, hits give low values 0.964 | S. cerevisiae deletion strains, locus YPR119W, strain clb2, hits give low values 1.01 | S. cerevisiae deletion strains, locus YPR141C, strain kar3, hits give low values 0.997 | S. cerevisiae deletion strains, locus YPR163C, strain tif3, hits give low values 1 | S. cerevisiae deletion strains, locus YPR167C, strain met16, hits give low values 1 | S. cerevisiae deletion strains, strain wtn01, hits give low values 0.98 | S. cerevisiae strains, strain wild type, hits give low values 1.01
